Test results as given in PubChem BioAssay AID1259249 (Broad Institute, 2017).
Several values for one entry are separate records, joined by “and”; a condition that tells them apart may be missing. Equal values may be shown once. In all, about 86,000 compounds went through this assay and about 220 (0.26%) were called active.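 Rule for the calls: active = mean growth activity at or below -80% and every replicate also at or below -80%; inconclusive = mean at or below -80% but some replicate above -80%; inactive = mean growth activity above -80%.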 Shown is part of a subset that was picked to be rich in actives.

assay: blockers of Clostridium difficile growth – HTS, primary screen (AID 1259249); details: Clostridium difficile clinical isolate growth, OD600, 24 h; active compounds read low; screened at 16 µg/mL (by protocol);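 note: 0% = DMSO wells and -100% = levofloxacin 16 µg/mL wells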

Compound | growth activity, negative = inhibition
CCCC(=O)N1CC2(CN(C(=O)NC(C)C)C2)c2c([nH]c3cc(OC)ccc23)[C@@H]1CO | -10.9% (inactive)
C[C@@H]1CN([C@H](C)CO)S(=O)(=O)c2ccc(C3=CCCC3)cc2O[C@H]1CN(C)C(=O)CC1CC1 | 3.03% (inactive)
COc1ccc2c3c(n(C)c2c1)[C@@H](CO)N(C(=O)Nc1ccccc1F)CC31CCN(C(=O)c2ccccc2F)CC1 | -1.72% (inactive)
CN(C)CC(=O)N[C@H]1CC[C@H](CCNC(=O)C2CCCCC2)O[C@H]1CO | -2.36% (inactive)
COc1ccc(CN(C)C[C@H]2OCc3cn(nn3)CCCC(=O)N([C@@H](C)CO)C[C@@H]2C)cc1 | -0.425% (inactive)
CCN1[C@@H]2c3cccc(=O)n3C[C@H]1[C@H](CO)[C@H]2C(=O)NC1Cc2ccccc2C1 | -3.73% (inactive)
COc1ccc2c3c(n(C)c2c1)[C@H](CO)N(CC1CC1)CC31CCN(C(=O)c2ccccc2)CC1 | 22.3% (inactive)
COc1cccc(NC(=O)N2C[C@@H](O)COC[C@@H]3O[C@@H](CC(=O)NC4CCC4)CC[C@H]32)c1 | 5.76% (inactive)
O=C(O)CCCCCCC(=O)NOCc1ccccc1 | -0.197% (inactive)
C[C@@H]1CN([C@@H](C)CO)C(=O)c2cc(NC(=O)Nc3ccc4c(c3)OCO4)ccc2O[C@@H](C)CCCCO[C@H]1CN(C)C(=O)Nc1ccc(C(F)(F)F)cc1 | 3.76% (inactive)
CCCNC(=O)N1C[C@H](C)[C@@H](OC)CN(C)C(=O)c2ccc(NS(=O)(=O)CC(F)(F)F)cc2OC[C@@H]1C | -2.19% (inactive)
CO[C@H]1CN(C)C(=O)c2cc(NS(=O)(=O)c3ccccc3C)ccc2OC[C@@H](C)NC[C@@H]1C | -1.27% (inactive)
CO[C@H]1CN(C)C(=O)c2ccc(NC(=O)Nc3ccc(F)cc3)cc2OC[C@@H](C)NC[C@H]1C | 0.388% (inactive)
CO[C@H]1CN(C)C(=O)c2ccc(NS(=O)(=O)c3ccccc3)cc2OC[C@H](C)N(Cc2nccs2)C[C@@H]1C | 1.37% (inactive)
COc1ccc(S(=O)(=O)N(C)C[C@@H]2OCCCC[C@H](C)Oc3ccc(NC(=O)Nc4ccccc4)cc3C(=O)N([C@H](C)CO)C[C@H]2C)cc1 | -1.33% (inactive)
O=C(C[C@H]1CC[C@H]2[C@@H](COC[C@@H](O)CN2CC2CCCC2)O1)NCC1CC1 | -1.93% (inactive)
COCC#Cc1ccc([C@@H]2[C@H](CO)N3C(=O)CN(C(=O)C4CCC4)C[C@@H]23)cc1 | -5.13% (inactive)
C[C@@H]1CN([C@@H](C)CO)C(=O)c2cc(-c3cccnc3)cnc2O[C@@H]1CN(C)C(=O)C1CC1 | 4.12% (inactive)
O=C(Nc1cc(F)ccc1F)N1C[C@H]2[C@@H](c3ccccc31)[C@@H](CO)N2CC1CCCC1 | 8.3% (inactive)
CO[C@@H]1CN(C)C(=O)c2cc(NC(=O)C3CCC3)ccc2OC[C@H](C)N(Cc2ccccn2)C[C@H]1C | -0.0418% (inactive)
C[C@H]1CN([C@@H](C)CO)C(=O)c2cc(C#CC3CCCC3)cnc2O[C@@H]1CN(C)C(=O)Cc1ccccn1 | -9.22% (inactive)

Compound | growth activity, negative = inhibition
CCS(=O)(=O)N1CC2(CN(Cc3ccccc3)[C@@H](CO)c3c2c2ccc(OC)cc2n3C)C1 | 10.4% (inactive)
COc1ccc2c3c([nH]c2c1)[C@@H](CO)N(Cc1nccs1)CC31CCN(C(=O)C2CCCC2)CC1 | 1.43% (inactive)
CNC(=O)C[C@H]1CC[C@H]2[C@H](COc3ccc(NC(=O)Nc4ccc(F)cc4)cc3C(=O)N2C)O1 | -3.32% (inactive)
Cc1ccc(S(=O)(=O)N[C@@H]2CC[C@@H](CCn3cc(C4CC4)nn3)O[C@@H]2CO)cc1 | -1.26% (inactive)
COCC(=O)N1CC(=O)N2[C@H](C1)[C@@H](c1ccc(C#Cc3cccc(OC)c3)cc1)[C@@H]2CO | -20.7% (inactive)
CO[C@@H]1CN(C)C(=O)c2ccc(NC(=O)Nc3cc(Cl)cc(Cl)c3)cc2OC[C@H](C)NC[C@H]1C | -99.2% (active)
N#Cc1ccc(-c2ccc(C3[C@H]4CNC[C@@H]3N4S(=O)(=O)c3ccccc3F)cc2)cc1 (some centres not stated) | 29.2% (inactive)
COc1ccc(S(=O)(=O)N2CC[C@@H]3[C@H](CO)Nc4ccc(C#Cc5cccc(OC)c5)cc4[C@@H]32)cc1 | 47.9% (inactive)
CC=Cc1ccc2n(c1=O)C[C@H]1[C@H](CO)[C@@H](C(=O)NC3CCCC3)N(Cc3cccnc3)[C@@H]21 (mixture of isomers) | 1.31% (inactive)
CC(=O)N1[C@H](CNC(=O)CN(C)C)[C@H](c2ccc(C3=CCCC3)cc2)[C@@H]1CO | -3.19% (inactive)
CO[C@H]1CN(C)C(=O)c2ccc(NC(=O)c3cnccn3)cc2OC[C@H](C)N(C)C[C@@H]1C | 4.99% (inactive)
CCCNC(=O)N(C)C[C@H]1Oc2ncc(-c3cccc(C#N)c3)cc2C(=O)N([C@@H](C)CO)C[C@@H]1C | 2.18% (inactive)
C[C@H](O)C#Cc1cnc2c(c1)C(=O)N([C@H](C)CO)C[C@@H](C)[C@@H](CN(C)C(=O)Nc1ccc(C(F)(F)F)cc1)O2 | 4.02% (inactive)
COc1ccc2c3c([nH]c2c1)[C@@H](CO)NCC31CN(S(=O)(=O)c2cccs2)C1 | -6.75% (inactive)
O=C(NC1Cc2ccccc2C1)[C@@H]1[C@@H](CO)[C@@H]2Cn3c(ccc(C4=CCCC4)c3=O)[C@H]1N2CC1CC1 | -0.745% (inactive)
O=C(CC1CC1)N1[C@@H](CO)[C@@H](c2ccccc2)C12CN(S(=O)(=O)c1ccccc1)C2 | 1.02% (inactive)
COc1ccc(C#Cc2cccc(-c3nc(C(=O)O)cc4c3[C@@H](CCO)N(S(=O)C(C)(C)C)C4)c2)cc1OC (some centres not stated) | -2.07% (inactive)
COc1cccc(NC(=O)C[C@@H]2CC[C@H]3[C@@H](COc4ccc(NC(=O)C5CCC5)cc4C(=O)N3C)O2)c1 | -1.63% (inactive)
COc1ccc2c3c(n(C)c2c1)[C@@H](CO)N(C(=O)CN1CCOCC1)CC31CCN(Cc2ccncc2)CC1 | -2.85% (inactive)
O=C(Cc1cccnc1)N1CC(=O)N2[C@@H](CO)[C@H](c3ccc(C#CC4CC4)cc3)[C@@H]2C1 | -8.63% (inactive)
C/C=C/c1ccccc1[C@H]1[C@@H](C#N)N(C(C)=O)[C@@H]1CO | -2.31% (inactive)

Compound | growth activity, negative = inhibition
COc1ccccc1NC(=O)N1CC(=O)N2[C@H](C1)[C@H](c1ccc(C#Cc3ccccc3)cc1)[C@@H]2CO | 12.6% (inactive)
COc1ccc(C#Cc2cnc3c(c2)C(=O)N([C@H](C)CO)C[C@@H](C)[C@H](CN(C)C(=O)Nc2cccc(OC)c2)O3)cc1 | -9.72% (inactive)
CCCNC(=O)Nc1ccc2c(c1)OC[C@H](C)N(CCC(F)(F)F)C[C@H](C)[C@@H](OC)CN(C)C2=O | -16.2% (inactive)
CN1C(=O)c2cc(NC(=O)C3CCCCC3)ccc2OC[C@H]2O[C@@H](CC(=O)NC3CCCC3)CC[C@@H]21 | -2.9% (inactive)
Cc1ccc(-c2cnc3c(c2)C(=O)N([C@H](C)CO)C[C@H](C)[C@@H](CN(C)C(=O)c2cccc(F)c2)O3)cc1 | 0.45% (inactive)
CCCNC(=O)N1[C@@H]2CNC[C@H]1C2c1ccc(-c2cccc(C)c2)cc1 (some centres not stated) | -6.26% (inactive) and -5.23% (inactive)
COc1ccc(CN(C)C[C@@H]2OCCCC[C@@H](C)Oc3ccc(NC(=O)Nc4ccc(C(F)(F)F)cc4)cc3C(=O)N([C@H](C)CO)C[C@H]2C)cc1 | -85.2% (active)
CS(=O)(=O)N1[C@H](C#N)[C@H](c2ccccc2-c2ccc(F)cc2)[C@@H]1CO | 7% (inactive)
CN1c2ccc(-c3ccccc3)cc2[C@H]2[C@H](CCN2C(=O)c2ccc3c(c2)OCO3)[C@H]1CO | -20.7% (inactive)
CCC(CO)Oc1cc(NC(=O)c2ccc(Cl)cc2)c2ncn(C(C)C)c2c1 (configuration not stated) | -0.177% (inactive)
O=C(Nc1ccc(F)cc1)N1C[C@@H]2[C@H](c3ccccc31)[C@H](CO)N2Cc1ccccc1 | 3.9% (inactive)
CN1c2ccc(Br)cc2[C@@H]2[C@@H](CCN2S(=O)(=O)c2ccc(F)cc2)[C@@H]1CO | 67.3% (inactive)
Cc1ccc(-c2ccc3c(c2)O[C@H](CN(C)C(=O)CC2CC2)[C@@H](C)CN([C@H](C)CO)S3(=O)=O)cc1 | 3.19% (inactive)
COCCNC(=O)C[C@H]1CC[C@@H]2[C@@H](COc3ccc(NC(=O)C4CCOCC4)cc3C(=O)N2C)O1 | -4.68% (inactive)
CN(C)C(=O)C[C@@H]1CC[C@H]2[C@@H](COC[C@H](O)CN2S(=O)(=O)c2ccccc2)O1 | 0.743% (inactive) and 2.09% (inactive)
COc1ccccc1NC(=O)N1C[C@@H]2[C@H](c3ccccc31)[C@H](CO)N2CC1CCOCC1 | 8.14% (inactive)
C[C@@H]1CCCCO[C@H](CN(C)C(=O)NC2CCCCC2)[C@H](C)CN([C@H](C)CO)C(=O)c2cc(NC(=O)c3ccncc3)ccc2O1 | -3.74% (inactive)
CC(C)C#Cc1ccc2c(c1)O[C@@H](CN(C)C(=O)Nc1ccccc1)[C@H](C)CN([C@H](C)CO)S2(=O)=O | 3.59% (inactive)
CCCC#Cc1ccc([C@@H]2[C@@H](C#N)N(C(=O)C3CC3)[C@H]2CO)cc1 | -16.8% (inactive)
COc1cc(C(=O)NC2CCN(C)CC2)ccc1Nc1ncc2c(n1)N(C1CCC(O)CC1)CCC(=O)N2C (configuration not stated) | -0.491% (inactive)
